From the supplement of paper PMC8728848 come the findings set out here.

What all share (experiment): glycan array binding signal (z-score within array); higher = stronger binding
What all share (conditions): glycan notation: IUPAC condensed, linker removed

The subject of test [1] is Fuc(a1-2)[GalNAc(a1-3)]Gal(b1-4)GlcNAc(b1-3)Gal(b1-4)GlcNAc. Put shortly:
(§1)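 Glycan array binding is given as a within-array Z-score, which can be read as non-binding when negative. The arrays, 3228 of them, came from the Consortium for Functional Glycomics database and were retained only where the protein sequence was available. Z-scores were averaged across arrays of the same protein sequence at different concentrations or buffers and across linkers.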

In test [2] the test system is Fuc(a1-2)[GalNAc(a1-3)]Gal(b1-4)GlcNAc(b1-3)GalNAc. Put shortly:
as §1

In test [3] the test system is Fuc(a1-2)[GalNAc(a1-3)]Gal(b1-4)GlcNAc(b1-6)GalNAc. Put shortly:
as §1

For test [4], the system named is Fuc(a1-3)[Gal(b1-4)]GlcNAc(b1-2)Man(a1-3)[Fuc(a1-3)[Gal(b1-4)]GlcNAc(b1-2)Man(a1-6)]Man(b1-4)GlcNAc(b1-4)GlcNAc. In short, it runs like this:
as §1

For test [5], the system named is Fuc(a1-2)[GalNAc(a1-3)]Gal(b1-4)[Fuc(a1-3)]GlcNAc(b1-3)GalNAc. Put shortly:
as §1

Test [6] deals with Fuc(a1-3)[Gal3S(b1-4)]GlcNAc6S. In short, it runs like this: as §1
Test [7] deals with Fuc(a1-2)[GalNAc(a1-3)]Gal(b1-4)GlcNAc. Put shortly:
as §1

The subject of test [8] is Fuc(a1-2)[GalNAc(a1-4)]Gal(b1-4)GlcNAc. Put shortly: as §1
Test [9] has as its system Fuc(a1-2)[GalNAc(a1-3)]Gal. Put shortly:
as §1

The test system of test [10] is Fuc(a1-3)[Gal(b1-4)]GlcNAc(b1-3)Gal(b1-3)[Fuc(a1-4)]GlcNAc. Put shortly:
as §1

Test [11] has as its system Fuc(a1-3)[Gal3S(b1-4)]GlcNAc. Put shortly: as §1
The subject of test [12] is Fuc(a1-3)[Neu5Ac(a2-3)]Gal(b1-4)GlcNAc(b1-3)GalNAc. In short, it runs like this:
as §1

Test [13] relates to Fuc(a1-2)[GalNAc(b1-3)]Gal. In short, it runs like this:
as §1

In test [14] the test system is Fuc(a1-3)[Gal(b1-4)]GlcNAc(b1-6)[Gal(b1-3)GlcNAc(b1-3)]Gal(b1-4)Glc. In short, it runs like this:
as §1

In test [15] the test system is Fuc(a1-3)GlcNAc. In short, it runs like this: as §1
The test system of test [16] is Fuc(a1-3)[Gal(b1-4)]GlcNAc(b1-2)Man. In short, it runs like this:
as §1

The test system of test [17] is Fuc(a1-3)[GalNAc(b1-4)]GlcNAc. In short, it runs like this:
as §1

The test system of test [18] is Fuc(a1-3)[Gal(b1-4)]GlcNAc(b1-3)Gal(b1-4)[Fuc(a1-3)]GlcNAc(b1-3)Gal(b1-4)[Fuc(a1-3)]GlcNAc. Put shortly:
as §1

In test [19] the test system is Fuc(a1-3)[Gal(b1-4)]GlcNAc(b1-3)GalNAc. Put shortly:
as §1

This is one part of a sample in which the strongest signals are shown more often than they occur.

Consider Epa22, for which the “glycan array binding signal (z-score)” value in test [1] stood at 0.068.
For LcI (Legionella pneumophila), the “glycan array binding signal (z-score)” value in [2] worked out at 0.164; in test [3], 2.06; in [4], 0.959.
With AgI/IIC123-GFP (Streptococcus mutans), the “glycan array binding signal (z-score)” value in test [3] is 2.18; in [5], 4.84; in test [6], -0.143.
As to “AgI/II Vhelical-GFP (Streptococcus mutans)”, the “glycan array binding signal (z-score)” value was -0.146 in test [7], 2.49 in test [5], 2.31 in test [8] and -0.111 in [6].
Turning to GspB (Streptococcus gordonii), Q939N5, in [9], the “glycan array binding signal (z-score)” value is -0.616.
As for “SpGH101 (Streptococcus pneumoniae), Q8DR60”, the “glycan array binding signal (z-score)” value is -0.12 in [8]; -0.202 in [4]; -0.148 in test [10]; -0.161 in test [11]; 0.764 in test [12].
As to “SiiE (Salmonella typhimurium), A0A0H3NVH0”, the “glycan array binding signal (z-score)” value in test [13] was found to be 1; in [14] it was 1.13.
For BambL (Burhholderia ambifaria), Q0B4G1, the “glycan array binding signal (z-score)” value stood at 7.79 in [15] and 1.03 in [10].
Turning to Wza (Escherichia coli), P0A930, the “glycan array binding signal (z-score)” value in test [16] was 0.907; in test [11] it was -1.1; in [17], -1.12.
Actinohivin (Actinomycete K97): the “glycan array binding signal (z-score)” value was -0.173 in test [18], -0.169 in test [19] and -0.17 in test [17].
